Assay results as given in the supplement of paper PMC9492666.

Columns and labels:
HCC1937 = assay: relative cell viability, compound + RSL3, vs DMSO (fraction of DMSO control); higher = less growth inhibition; details: 72 h
MDA-MB-231 = assay: as above; details: 72 h
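Also: breast cancer cell viability read out with the CCK-8 kit after co-treatment of each compound with the ferroptosis inducer RSL3.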

Structure (SMILES)	relative cell viability (HCC1937)	relative cell viability (MDA-MB-231)
Cc1c(C(=O)Nc2ccc(CO)cc2)nnn1Cc1ccc(Cl)c(Cl)c1 + COC(=O)c1ccc([C@H]2c3[nH]c4ccccc4c3C[C@H](C(=O)OC)N2C(=O)CCl)cc1 [RSL3]	0.406	0.573
CC(C)CCC[C@@H](C)[C@H]1CC[C@H]2[C@@H]3CCC4=CC(=NO)CC[C@]4(C)[C@H]3CC[C@]12C [Olesoxime] + COC(=O)c1ccc([C@H]2c3[nH]c4ccccc4c3C[C@H](C(=O)OC)N2C(=O)CCl)cc1 [RSL3]	0.454	0.689
COc1cc(O)c2c(c1)O[C@H](c1ccc(O)cc1)CC2=O [Sakuranetin] + COC(=O)c1ccc([C@H]2c3[nH]c4ccccc4c3C[C@H](C(=O)OC)N2C(=O)CCl)cc1 [RSL3]	0.362	0.645
COc1cc([C@@H]2Oc3c(O)cc([C@H]4Oc5cc(O)cc(O)c5C(=O)[C@@H]4O)cc3[C@H]2CO)ccc1O [Silychristin] + COC(=O)c1ccc([C@H]2c3[nH]c4ccccc4c3C[C@H](C(=O)OC)N2C(=O)CCl)cc1 [RSL3]	0.567	0.66
CCOC(=O)N1c2ccc(C(F)(F)F)cc2[C@@H](N(Cc2cc(C(F)(F)F)cc(C(F)(F)F)c2)C(=O)OC)C[C@H]1CC [Torcetrapib] + COC(=O)c1ccc([C@H]2c3[nH]c4ccccc4c3C[C@H](C(=O)OC)N2C(=O)CCl)cc1 [RSL3]	0.642	0.458
COC(=O)CN(c1ccc(CN(c2ccc(OCc3ccc(C)cc3)c(C(=O)OC)c2)S(=O)(=O)Cc2ccccc2)cc1)S(C)(=O)=O + COC(=O)c1ccc([C@H]2c3[nH]c4ccccc4c3C[C@H](C(=O)OC)N2C(=O)CCl)cc1 [RSL3]	0.538	0.626
CCC(C)(Oc1ccc(C2(c3ccc(OC(C)(CC)C(=O)O)cc3)CCCCC2)cc1)C(=O)O (centres undefined) [Clinofibrate] + COC(=O)c1ccc([C@H]2c3[nH]c4ccccc4c3C[C@H](C(=O)OC)N2C(=O)CCl)cc1 [RSL3]	0.561	0.452
Cc1c2c(=O)n(-c3ccccc3Cl)[nH]c2cc(=O)n1Cc1ccccn1 + COC(=O)c1ccc([C@H]2c3[nH]c4ccccc4c3C[C@H](C(=O)OC)N2C(=O)CCl)cc1 [RSL3]	0.452	0.626
O=C(Nc1cccnc1)N1CCC(Cc2cccc(Oc3ccc(C(F)(F)F)cn3)c2)CC1 + COC(=O)c1ccc([C@H]2c3[nH]c4ccccc4c3C[C@H](C(=O)OC)N2C(=O)CCl)cc1 [RSL3]	0.727	0.644
COC(=O)N(CC(=O)O)Cc1cccc(OCc2nc(-c3ccc(Cl)cc3)oc2C)c1 + COC(=O)c1ccc([C@H]2c3[nH]c4ccccc4c3C[C@H](C(=O)OC)N2C(=O)CCl)cc1 [RSL3]	0.538	0.709
O=C1c2cccc(O)c2C(=O)c2c(O)cccc21 [Antrapurol] + COC(=O)c1ccc([C@H]2c3[nH]c4ccccc4c3C[C@H](C(=O)OC)N2C(=O)CCl)cc1 [RSL3]	0.583	0.537
O=C(O)c1cccnc1Nc1cccc(C(F)(F)F)c1 [Niflumic acid] + COC(=O)c1ccc([C@H]2c3[nH]c4ccccc4c3C[C@H](C(=O)OC)N2C(=O)CCl)cc1 [RSL3]	0.734	0.53
O=C1c2cc(CO)cc(O)c2C(=O)c2c(O[C@@H]3O[C@H](CO)[C@@H](O)[C@H](O)[C@H]3O)cccc21 [Aloe-emodin-8-O-beta-D-glucopyranoside] + COC(=O)c1ccc([C@H]2c3[nH]c4ccccc4c3C[C@H](C(=O)OC)N2C(=O)CCl)cc1 [RSL3]	0.368	0.544
Cc1coc2c1C(=O)C(=O)c1c-2ccc2c(C)cccc12 [Tanshinone I] + COC(=O)c1ccc([C@H]2c3[nH]c4ccccc4c3C[C@H](C(=O)OC)N2C(=O)CCl)cc1 [RSL3]	0.218	0.305
O=C(CCCCc1ccc2c(c1)OCO2)N1CCCCC1 + COC(=O)c1ccc([C@H]2c3[nH]c4ccccc4c3C[C@H](C(=O)OC)N2C(=O)CCl)cc1 [RSL3]	0.262	0.562
COc1cc(C(C)=O)ccc1O [Acetovanillone] + COC(=O)c1ccc([C@H]2c3[nH]c4ccccc4c3C[C@H](C(=O)OC)N2C(=O)CCl)cc1 [RSL3]	0.389	0.594
COc1ccc2c(=O)c(-c3ccccc3)coc2c1 [7-Methoxyisoflavone] + COC(=O)c1ccc([C@H]2c3[nH]c4ccccc4c3C[C@H](C(=O)OC)N2C(=O)CCl)cc1 [RSL3]	0.396	0.419
